Inconclusive results are not listed. Activity calls are given as the source filed them. The call rests on the fitted dose curve; in most records, active means well fitted cell-killing curve with a large enough effect; inconclusive means small, poorly fitted or top-dose-only effect, or effect the other way; inactive means no such curve, though single readings can be large or run the other way.
Potency means the concentration at half of the fitted maximal effect.

The first experiment is described as follows: Viability qHTS for spleen associated tyrosine kinase inhibitor (SYKi) naive MV4-11 cells (AID 1963823). Further: nearly all actives have a fitted effect of over 40% in size. Particulars: MV4-11 AML viability, CellTiter-Glo luminescence, 72 h; series mostly up to 45 µM; viability (% of control): at the top concentration. An outline of the steps: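 Seeding of 500 SYKi-naive MV4-11 cells per well onto pre-dispensed compounds preceded a 72 hr incubation at 37 C. Luminescent CellTiter-Glo signal, read after 10 min at room temperature, reflected viable cells.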
For the molecule `CCCCNc1ccc(C(=O)OCCOCCOCCOCCOCCOCCOCCOCCOCCOC)cc1`, the Potency is 10.6 µM (active).

Regarding `N#C/C(=C\c1ccc(O)c(O)c1)C(=O)NCc1ccccc1`, the Potency was 13.2 µM (active).

Turning to `O=C(O)Cc1ccc(OCCNC[C@H](O)c2ccccc2)cc1`, the “viability (% of control)” value was 84.4% (inactive).

As for `COC(=O)c1ccc([C@H]2c3[nH]c4ccccc4c3C[C@H](C(=O)OC)N2C(=O)CCl)cc1`, the Potency was 0.235 µM (active).

With `O=C(NOCCO)c1ccc2cncn2c1Nc1ccc(I)cc1F`, the Potency was 2.06 µM (active).

As for `Cc1c(-c2ccc(-c3ccccc3F)cc2)nc2ccc(F)cc2c1C(=O)O`, the Potency is 0.148 µM (active).

For the molecule `Cc1nnn(C)c1-c1cnc2c3ccc(C(C)(C)O)cc3n([C@H](c3ccccc3)C3CCOCC3)c2c1`, the Potency is 0.0042 µM (active).

For the molecule `Cc1ccsc1C(=CCCN1CCC[C@@H](C(=O)O)C1)c1sccc1C`, the “viability (% of control)” value was 45.1% (inactive).

A further experiment in a line: Viability qHTS for spleen associated tyrosine kinase inhibitor (SYKi) drug resistant MV4-11 cells (AID 1963824). Further: nearly all actives have a fitted effect of over 35% in size. Particulars: SYKi-resistant MV4-11 viability, CellTiter-Glo, 72 h; series mostly up to 45 µM; viability, % of control: at the top concentration. Put shortly:
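SYK-inhibitor-resistant MV4-11 AML cells were seeded at 500 per well onto compound and cultured 72 hours (37 °C, 5% CO2). CellTiter-Glo was then added, and after 10 min at room temperature, luminescence gave viability.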
(In qHTS, concentration-response curves come from the screen itself.)
Regarding `CC(=O)O[C@@H]1[C@@H](O)[C@H](O[C@@H]2[C@@H](O)[C@@H](O)[C@H](O[C@H]3[C@H](O[C@H]4[C@H](O[C@H]5CC[C@@]6(C)C(CC[C@]7(C)C6CC=C6[C@@H]8CC(C)(C)CC[C@]8(C(=O)O)CC[C@]67C)[C@]5(C)CO)O[C@H](CO)[C@@H](O)[C@@H]4O)OC[C@@H](O)[C@@H]3O)O[C@H]2C)OC[C@H]1O` (stereo partly drawn), the Potency was 3.9 µM (active).

Consider `CC(Oc1cc(-n2cnc3ccc(CN4CCN(C)CC4)cc32)sc1C(N)=O)c1ccccc1C(F)(F)F` (stereo not drawn), for which the Potency is 0.461 µM (active).

On to `C/C=C/C=C/C=C/C(=O)O[C@@H]1C=C(CO)C(O)(C(=O)OC)[C@@]2(C)CCCC(C)(C)C12` (stereo partly drawn), for which the Potency is 10 µM (active).

For `CCc1cnn2c(NCc3ccc[n+]([O-])c3)cc(N3CCCCC3CCO)nc12` (stereo not drawn), the Potency was 0.0065 µM (active).

Regarding `Cc1onc(-c2ccccc2)c1C(=O)N1CCN(c2ccc([N+](=O)[O-])cc2Cl)CC1`, the Potency was 13 µM (active).

Take `O=C1OC2(c3ccc(O)cc3Oc3cc(O)ccc32)c2ccccc21`: the “viability, % of control” value is 57.2% (inactive).

As for `COc1cc2c(cc1OC)N1C(=O)C[C@]34C=CCN5CC[C@@H]2[C@@H](CC3)[C@]514`, the Potency is 8.05 µM (active).

`COc1ccc(-c2nc(-c3cc(C(F)(F)F)cc(C(F)(F)F)c3)n(Cc3ccc(C(N)=O)cc3)c2-c2ccc(OC)cc2)cc1`: the Potency is 3.66 µM (active).

Regarding `C/C=C(/C)C(=O)O[C@H]1[C@H](OC(=O)/C(C)=C\C)[C@@]23C(CC1(C)C)[C@]1(CCC4[C@@]5(C)CC[C@H](O[C@@H]6O[C@H](C(=O)O)[C@@H](O)[C@H](O[C@@H]7O[C@H](CO)[C@H](O)[C@H](O)[C@H]7O[C@@H]7O[C@@H](C)[C@H](O)[C@@H](O)[C@H]7O[C@@H]7OC[C@@H](O)[C@H](O)[C@H]7O)[C@H]6O[C@@H]6O[C@H](CO)[C@H](O)[C@H](O)[C@H]6O)C(C)(C)C5CC[C@@]4(C)[C@]1(C)C[C@H]2O)O[C@H]3O` (stereo partly drawn), the Potency was 0.776 µM (active).

On to `O=C(NO)c1ccc(CC(=O)N(CCO)c2ccccc2)cc1`, for which the Potency was 16.4 µM (active).

With `CNC(C)C(=O)NC(C(=O)N1CCCC1c1nc(C(=O)c2ccc(F)cc2)cs1)C1CCCCC1` (stereo not drawn), the Potency was 2.59 µM (active).

Take `COCC(=O)NC/C=C/c1ccc2ncnc(Nc3ccc(Oc4ccc(C)nc4)c(C)c3)c2c1`: the Potency is 9.2 µM (active).

As to `C=CC(=O)Nc1cc(Nc2nccc(-c3c[nH]c4ccccc34)n2)c(OC)cc1N(C)CCN(C)C`, the Potency is 0.58 µM (active).

Consider `C[C@@H]1O[C@@H](O[C@H]2[C@H](O)[C@@H](C(=O)O)O[C@@H](O[C@H]3CC[C@@]4(C)C(CC[C@]5(C)C4CC=C4C6CC(C)(C)CC[C@]6(C(=O)O)CC[C@]45C)C3(C)C)[C@@H]2O[C@@H]2OC[C@@H](O)[C@H](O)[C@H]2O)[C@H](O)[C@H](O)[C@H]1O` (stereo partly drawn), for which the viability, % of control is 92.4% [at 9.25 µM] (inactive).

Regarding `CC(C)c1c(O)ccc2c1CC[C@H]1C(C)(C)CCC[C@]21C`, the Potency was 16.4 µM (active).

As for `CCCCCc1ccc(/C=C/[C@H](O)[C@@H](CO)NC)cc1`, the Potency is 20.6 µM (active).

Regarding `O=c1[nH]c2cccc(N3CCN(Cc4ccc(-c5ccccc5)cc4)CC3)c2o1`, the Potency was 20.6 µM (active).

As for `CC(F)(F)CN1CCOc2c(nn(-c3ccccc3Cl)c2-c2ccc(Cl)cc2)C1=O`, the Potency was 20.6 µM (active).

With `Cc1noc2c1-c1ccccc1C(c1ccc(Cl)cc1)=N[C@H]2CC(N)=O`, the Potency was 0.332 µM (active).

On to `CC1OC2OC(=O)C3(C)CC4C5(CO5)C5=CC(=O)OC(C)(C)C5=CC(=O)C4(C)C(C1=O)C23` (stereo not drawn), for which the Potency was 5.02 µM (active).

Source of the values: PubChem BioAssay (NCATS).
